# BLM inh – Bloom syndrome helicase (human) inhibition. 350,000 compounds, 0.2% hits. P54132. Potency, µM (series often up to 56.1 µM), actives largely listed as inhibitors. recombinant BLM DNA unwinding, fluorescence dequenching; also: nearly all actives have a fitted effect of over 35% in size
# L3MBTL1 inh – blocks human L3MBTL1 | Q9Y468 | AlphaScreen L3MBTL1–H3K9me1 peptide binding | Potency, µM (series often up to 57.1 µM), hits mostly inhibitors | 230,000 compounds, 0.66% hits | AID 485360; also: nearly all actives have a fitted effect of over 60% in size
#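 AlphaScreen assay: L3MBTL1 (50 nM final) was preincubated 30 min at room temperature with biotinylated H3(1-15)K9me1 peptide (75 nM final), then 30 min with library compounds; streptavidin donor and nickel chelate acceptor beads (10 ug/mL final) added, 30 min dark.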
# APEX1 inh – inhibitors of human APE1 endonuclease; P27695; recombinant APE1, TAMRA/BHQ-2 abasic DNA cleavage fluorescence; Potency, µM (series often up to 65.8 µM), most hits filed as inhibitors; 350,000 compounds, 0.35% hits; also: nearly all actives have a fitted effect of over 55% in size
#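 Activity was derived from the fluorescence gain between first and third kinetic reads (60 s intervals, ex 525/em 598 nm) after 50 nM THF-abasic TAMRA/BHQ-2 duplex was added to 0.75 nM APE1 preincubated 15 min with compound.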
# JMJD2E inh – blocks human JMJD2E demethylase activity; AID 2147; JMJD2E catalytic domain, FDH-coupled NADH fluorescence (FDH is formaldehyde dehydrogenase); 230,000 compounds, 1.6% hits; B2RXH2; Potency, µM (top dose mostly 57.1 µM), hits mostly inhibitors; active = well fitted inhibition curve with a large enough effect, not every such curve was filed as active; inconclusive = small, poorly fitted or top-dose-only effect, or another doubt; inactive = no such curve, though single readings can be large or run the other way; also: nearly all actives have a fitted effect of over 50% in size
# TDP1 block – TDP1 (human) enzyme inhibition. Q9NUW8. recombinant TDP1, AlphaScreen DNA substrate cleavage. Potency, µM (doses to about 130 µM), actives largely listed as inhibitors. 350,000 compounds, 0.28% hits. AID 485290; also: nearly all actives have a fitted effect of over 40% in size
#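 AlphaScreen read-out: signal falls as enzyme removes the 3' tyrosine-FITC from a 5'-biotinylated DNA oligo (15 nM, 5 min, RT). Enzyme was E. coli-made recombinant Tdp1 at 1 nM, exposed to compound for 15 min beforehand; beads 10 ug/ml, 10 min.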
# RECQ1 inh-1 – blocks DNA unwinding by human RECQ1 | P46063 | RECQ1 DNA unwinding, red fluorescence kinetic read | Potency, µM (titrated, usually from 57.3 µM), hits mostly inhibitors | 240,000 compounds, 0.54% hits; also: nearly all actives have a fitted effect of over 30% in size
# Target sequence (P46063 whole entry, looked up): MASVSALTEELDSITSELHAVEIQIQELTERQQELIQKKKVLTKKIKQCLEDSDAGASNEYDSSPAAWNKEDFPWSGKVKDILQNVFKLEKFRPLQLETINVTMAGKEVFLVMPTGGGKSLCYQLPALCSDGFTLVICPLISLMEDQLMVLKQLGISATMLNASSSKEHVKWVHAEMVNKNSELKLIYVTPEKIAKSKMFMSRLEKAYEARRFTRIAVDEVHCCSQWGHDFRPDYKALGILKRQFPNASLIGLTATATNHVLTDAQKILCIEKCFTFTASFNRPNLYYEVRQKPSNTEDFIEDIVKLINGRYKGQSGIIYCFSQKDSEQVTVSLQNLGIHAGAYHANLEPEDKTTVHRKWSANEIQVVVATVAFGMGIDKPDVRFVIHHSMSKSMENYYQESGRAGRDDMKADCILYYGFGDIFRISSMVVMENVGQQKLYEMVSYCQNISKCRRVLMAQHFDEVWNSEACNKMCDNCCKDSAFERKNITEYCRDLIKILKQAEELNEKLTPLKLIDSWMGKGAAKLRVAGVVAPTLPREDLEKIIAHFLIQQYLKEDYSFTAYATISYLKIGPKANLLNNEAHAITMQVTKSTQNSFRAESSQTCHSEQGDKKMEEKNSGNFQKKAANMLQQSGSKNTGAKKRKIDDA
#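 50 nM RECQ1T1 preincubated 15 min with compound in Tris pH 8.0 buffer with MgCl2, DTT, Tween-20 and 2.5 ug/ml poly(dI-dC); started with 200 nM TAMRA/BHQ-2 forked duplex and 2 mM ATP. Unwinding read as fluorescence (525/598 nm), two reads 2 h apart.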
# RECQ1 conf – confirmation of human RECQ1 helicase inhibitors | RECQ1 helicase DNA unwinding, fluorescence | 610 compounds, 28% hits | shares compounds with RECQ1 inh-1 | Potency, µM (doses to about 229 µM), hits mostly inhibitors; also: nearly all actives have a fitted effect of over 45% in size
# ADP FP counter – ADP displacement flagged in RECQ1 inhibitor counter-screen; shares compounds with RECQ1 inh-1; ADP fluorescence polarization displacement counterscreen; Potency, µM (series often up to 228 µM), actives largely listed as inhibitors; 530 compounds, 27% hits; AID 2711; also: nearly all actives have a fitted effect of over 45% in size
# RECQ1 inh-2 – RECQ1 helicase inhibition confirmed, round 2 | shares compounds with RECQ1 inh-1 | recombinant RECQ1 DNA unwinding, red fluorescence | Potency, µM (series often up to 119 µM), actives largely listed as inhibitors | 1,100 compounds, 15% hits | AID 504841; also: nearly all actives have a fitted effect of over 50% in size
# Hits are given with their value; – = inactive; ? = inconclusive; · = no result shown; [ ] = dose if it differs, or a comment. The sample as a whole holds a higher share of hits than the screen did. Unless noted, calls follow the shape of the dose curve; as a rule, active = well fitted curve in the direction sought with a large enough effect; inconclusive = small, poorly fitted or top-dose-only effect, or another doubt; inactive = no such curve, though single readings can be large; an effect the other way counts as inactive or inconclusive.
SMILES,BLM inh,L3MBTL1 inh,APEX1 inh,JMJD2E inh,TDP1 block,RECQ1 inh-1,RECQ1 inh-2,others
Cc1nc(SCC(=O)Nc2ccc(S(=O)(=O)N3CCOCC3)cc2)c2c(C)c(C)sc2n1,·,–,–,·,–,·,·,
Nc1nc(NCc2cccc(Cl)c2)c2[nH]cnc2n1,·,·,·,·,–,·,·,
COc1cc(/C=C2\CC/C(=C\c3cc(OC)c(OC)c(OC)c3)C2=O)cc(OC)c1OC,–,–,–,–,–,–,·,
COc1ccc(CC(=O)Nc2ccc(C(=O)Nc3ccccc3C(=O)O)cc2)cc1OC,–,–,–,–,–,–,·,RECQ1 conf=–;ADP FP counter=–
Nc1cc(=O)[nH]c(SCC(=O)Nc2ccc3c(c2)CCC3)n1,–,–,?,–,–,?,–,
O=C(O)CCC(=O)Nc1nc2nc(-c3ccccc3)cc(-c3ccccc3)n2n1,–,–,–,?,–,–,·,RECQ1 conf=35µM;ADP FP counter=?
Cc1cc(C(=O)Nn2c(C3CCCCC3)nc3ccccc3c2=O)ccc1[N+](=O)[O-],–,–,–,–,–,25µM,–,
CN(c1ccc(F)cc1)S(=O)(=O)c1ccc(Cl)c(C(=O)Nc2ccc3c(c2)CCC3)c1,–,–,–,–,–,32µM,–,
COc1cc(/C=C2\CC/C(=C\c3cc(OC)c(O)c(OC)c3)C2=O)cc(OC)c1O,?,28µM,?,?,–,14µM,2.8µM,
COc1ccc(-c2nc3cnc(N4CCOCC4)nc3n(-c3ccc(OC)cc3)c2=O)cc1,–,·,14µM,·,·,?,–,
Cc1ccc(NC2=Nc3ccccc3N3C2=Nc2c(c(C)nn2-c2ccccc2)C3c2ccc(O)c(O)c2)cc1 (centres undefined),–,–,–,28µM,–,32µM,?,
COc1cccc2sc(N(CCCN(C)C)C(=O)c3ccc(S(=O)(=O)N4CCc5ccccc5C4)cc3)nc12,–,·,–,·,–,·,·,
Cc1ccc(OCc2nnc(SC(C)C(=O)O)n2Cc2ccccc2)cc1 (centres undefined),–,–,–,–,–,–,·,RECQ1 conf=–;ADP FP counter=–
O=C(CNC(=O)C1CCCCC1)OC(C(=O)Nc1cc(C(F)(F)F)ccc1Cl)c1ccccc1 (centres undefined),·,·,·,·,–,·,·,
O=C1CCc2cc(S(=O)(=O)Nc3cc(F)cc(Cl)c3)c(F)cc2N1,·,·,·,·,–,·,·,
COc1cccc(C2=Nn3c(nnc3-c3cc(OC)ccc3OC)SC2)c1,–,·,–,·,–,–,·,
Nc1ccc2c(c1)C(=O)C(=O)c1ccccc1-2,?,·,–,–,–,–,·,
CC1(OC(=O)c2cnc3ccccc3n2)C(=O)C=C2C=C(C3CC3)OC=C2C1=O (centres undefined),–,·,–,–,–,13µM,–,
COC(=O)NNC(=O)c1ccccc1OC,–,–,–,–,–,–,·,
CC1=C[C@@H](O)CC(C)(C)[C@@H]1/C=C/C(C)=C/C=C/C(C)=C/C=C/C=C(C)/C=C/C=C(C)/C=C/C1=C(C)C[C@H](O)CC1(C)C,–,·,·,·,·,·,·,
COc1ccc(OC)c(-c2csc(NC(=O)Cn3[nH]c(=O)c4ccccc4c3=O)n2)c1,–,–,–,?,–,28µM,?,
Cc1cc(C)n2nc(C(=O)Nc3c(C)nn(Cc4ccc(F)cc4)c3C)cc2n1,–,–,–,?,–,–,·,
COc1ccc(OCC(=O)Nc2nc3ccc(NC(C)=O)cc3s2)cc1,–,–,–,?,·,?,?,
COc1cccc(C2c3c(ncn(-c4ccc(C#N)cc4)c3=N)Oc3ccc4ccccc4c32)c1 (centres undefined),·,·,·,·,–,·,·,
Cc1nc2ccc(N=NC3=C(O)CCCC3=O)cc2s1,–,–,–,–,–,1µM,·,RECQ1 conf=–;ADP FP counter=–
